In PubChem BioAssay (NCI) one finds growth data, which are given here for 35 compounds.

This is part of a sample that, as a whole, favours compounds with a hit. Of some 83,000 tested, about 20% had one in any assay.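 Cell lines were cultured in 96-well plates, exposed to a single compound concentration, and assessed for percent growth 48 hours later.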 The source made the active and inactive calls. The calls were made as follows: active = growth percent below 10; inactive = the rest.

The assay relates to OVCAR-5 ovarian. As to the kind of experiment: NCI-60 one-dose screen, 48 h (100 = growth as untreated, 0 = no growth, -100 = all killed). As to conditions: 10 µM unless noted.
Regarding `CC[n+]1ccc2c(c1)C(=O)c1nccc3c1c-2nc1ccccc13`, the growth was 87.7% (inactive).
To `COc1ccc(-c2csc(NC(=O)CN3CCN(c4cc5c(cc4F)c(=O)c(C(=O)O)cn5C4CC4)CC3)n2)cc1` belongs 37.4% (inactive); to `O=C1c2cc3c(cc2-c2c1c1cc(F)c(F)cc1c(=O)n2C[C@H](O)CO)OCO3`, 4.09% (active); to `Cn1c2ccccc2c2c3c(c4c5ccccc5n(CCCCCC#N)c4c21)C(=O)N(O)C3=O`, 12.8% (inactive).
`CCOC(=O)c1c2c(n3ccc(NC(=O)CCN4CCOCC4)cc13)C(=O)c1ncccc1C2=O`: the growth is 88.9% (inactive).
The result for `Oc1ccccc1N=Cc1c(O)ccc2ccccc12` reads 87.3% (inactive).
For `O=c1ccc2cc3ccccc3cc2[nH]1`, the growth was 82% (inactive).
Take `O=C(Nc1ccc(Oc2ccc(F)cc2)c(Cl)c1)c1cccnc1`: the growth was 99.9% (inactive).
As for `CCCCCCCCCc1cc(CN2CCCCC2)c(O)c(CN2CCCCC2)c1`, the growth is 59.8% (inactive).
The result for `CC/C(Cc1ccccc1)=C(\c1ccc(OCCN2CCCC2)cc1)c1ccc(OC(C)=O)cc1` reads 92.6% (inactive); that for `C=C1CC[C@@H]2[C@](C)(COC(C)=O)[C@H](OC(C)=O)CC[C@@]2(C)[C@@H]1CC(Nc1ccc(S(=O)(=O)Nc2nc(C)cc(C)n2)cc1)C1=CCOC1=O` (stereo not given in full), 103% (inactive).
To `COc1ccc2c(c1)C(=O)/C(=C/c1cccc(OCC(=O)Nc3nc4c(s3)CCCC4)c1)O2` belongs -13.6% (active); to `O=C([C@@H](COCc1ccccc1)N1C(=O)[C@@H](N2C(=O)OC[C@@H]2c2ccccc2)[C@H]1/C=C/c1ccccc1)N1CCC(CCN2CCCCC2)CC1`, 102% (inactive).
To `O=c1[nH]c(-c2ccccn2)nc2sc3c(c12)CCCCC3` belongs 72.1% (inactive); to `NC1=CC(=O)C(=O)c2ccccc21`, 93.3% (inactive).
Take `CN1CCOCCOCCOc2ccccc2NC(=O)c2nc(cnc2N)-c2ccc(cc2)S1(=O)=O`: the growth is 148% (inactive).
On to `COc1ccc(S(=O)(=O)NCCCNc2nccc(-c3c(-c4cccc(N)c4)nc4sccn34)n2)cc1`, for which the growth was 134% (inactive).
Turning to `COc1ccccc1N1CCN(CCn2c(=O)c3c(c4ccccc4n3C)n(C)c2=O)CC1`, the growth was 111% (inactive).
The result for `COc1cnc2c(c1)C(=O)c1c-2n(CCCBr)c(=O)c2cc([N+](=O)[O-])ccc12` reads 5.53% (active); that for `O=C(C[C@@H](C(=O)NCc1cccc(C(F)(F)F)c1)N1C(=O)[C@@H](N2C(=O)OC[C@@H]2c2ccccc2)[C@H]1/C=C/c1ccccc1)NC1CCN(Cc2ccccc2)CC1`, 104% (inactive).
Turning to `CCCCCCNC(=O)Oc1ccc(/C(=C(\C)c2ccccc2)c2ccc(OCCN(CC)CC)cc2)cc1`, the growth is 76.9% (inactive).
Take `CC#CC#Cc1cccc(=O)o1`: the growth was 101% (inactive).
To `CCCCCCCCCCCCNC(=O)[C@H]1CSC(c2ccc(OC)c(F)c2)N1` (stereo not given in full) belongs -98.6% (active); to `O=C(CN1CCN(c2cc3c(cc2F)c(=O)c(C(=O)N/N=C/c2ccccc2)cn3C2CC2)CC1)N/N=C\c1ccccc1`, 98.6% (inactive); to `CNc1nc(C)c(-c2nc(Nc3cccc(S(N)(=O)=O)c3)ncc2F)s1`, 3.14% (active).
The result for `CC1=CC(=O)CC(C)(C)[C@@]1(O)/C=C/[C@@H](C)O` reads 103% (inactive).
Consider `CC(=O)Nc1ccc2c(c1)c(NC(C)=O)nn2C(=O)Nc1ccc(Cc2ccccc2)cc1`, for which the growth was 67.1% (inactive).
Consider `Cn1c2ccccc2c2c3c(c4c5ccccc5[nH]c4c21)C(=O)N(N)C3=O`, for which the growth is 89.3% (inactive).
For the compound `COc1cc(OC)c(/C=C/C(=O)c2c(OC)cc(OC)cc2OC)c(OC)c1`, the growth is 29.1% (inactive).
Consider `CCCCCCCCCCCCCCCCCCNC(=O)[C@H]1CSC(c2ccc(OC)c(F)c2)N1` (stereo not given in full), for which the growth is -13.3% (active).
For `O=C1c2cc3c(cc2-c2c1c1cc(Cl)c(Cl)cc1c(=O)n2C[C@H](O)CO)OCO3`, the growth was -23% (active).
The result for `COc1cc2nc3cc([N+](=O)[O-])ccc3c(NCCCNCC(C)(C)O)c2cc1OC` reads -3.65% (active); that for `CC(C)C1=C[C@@]23CC[C@@H]4[C@](C)(CCC[C@@]4(C)C(=O)OCC#CCN4CCCC4)[C@H]2C[C@@H]1[C@H]1C(=O)OC(=O)[C@H]13`, 97.3% (inactive); that for `CN(C)c1ccc(/C=C(\C#N)c2nc3ccccc3s2)cc1`, 109% (inactive).
The result for `COc1ccc(Cl)cc1Nc1nc(C(F)(F)F)ccc1C(=O)N/N=C/c1cccnc1` reads 57% (inactive).
